Data taken from PubChem BioAssay.

Test: inhibitors of PAF-induced NFkB signaling in CF airway cells, dose response, cell-based, uHTS hits, panel, cytotoxicity readout (AID 624344)
Conditions: CF bronchial epithelial cells, PAF-induced NFkB reporter inhibition, with PAF, run 2; at 79 µM (top of the series) unless noted

Structure (SMILES) | inhibition [%]
COc1ccc(-n2c(C)c(C(C)=O)c3cc(O)ccc32)cc1 | 95.2
COc1ccc(-c2cnc3c(NC=O)cc(-c4ccc(C(=O)N5CCOCC5)cc4)cn23)cc1OC | 99
CC(=O)Nc1ccc(NC(=O)COC(=O)c2c3c(nc4ccccc24)CCN(Cc2ccccc2)C3)cc1 | 89.8
COc1ccc(-c2cc(NC=O)c3ncc(-c4ccc(OC)c(OC)c4)n3c2)c(OC)c1 | 86.2
c1ccc2c(c1)Nc1ccncc1S2 | 106
O=C(Nc1ccc(F)cc1)Nc1ccc(N2CCCC2)c(S(=O)(=O)Nc2ccccc2Cl)c1 | 89.3
O=C(N/N=C/c1ccccc1)c1[nH]c2ccc(Br)cc2c1-c1ccccc1 | 79.5
COc1ccc(-c2nc(NC(=O)c3ccc(OCC(=O)Nc4ccc(F)cc4)c(OC)c3)sc2C)cc1 | 96.2
COC(=O)C1=C(C(=O)OC)[C@@H]2N(Cc3ccccc3)c3ccccc3[C@@]23C[C@@H](C(=O)OC)N(C(=O)c2ccc(Br)cc2)C3=N1 | 110
O=[N+]([O-])c1ccc(NC(=S)NCCc2ccc(F)cc2)cc1 | 105
COC(=O)c1c(C)n(-c2ccc(OC)cc2)c2ccc(O)cc12 | 94.9
COc1ccccc1[C@]1(C)ON(c2ccccc2C(F)(F)F)C1=O | 109
O=C(c1cncc(Br)c1)N1CCc2ccccc2C1 | 80.2
CC(=C/c1ccccc1)/C=N/n1c(-c2ccncc2)n[nH]c1=S | 103
ON=C1c2ccccc2-c2cc(Br)ccc21 | 106
CCOC(=O)Cc1nnc2c(Nc3ccc(Cl)cc3)nc3nonc3n12 | 101
Cc1ccc(C(=O)c2cncc(Br)c2)cc1 | 93.4
CC(=O)N1CC(=O)N=C1SCC(=O)Nc1nc(C)c(-c2ccccc2)s1 | 73.4
Cc1ccc(C(=O)Nc2cccc(C(F)(F)F)c2)cc1NC(=O)c1cnnc2ccccc12 | 88.8
Nc1nc(N)nc(-c2ccc(Cl)c(Cl)c2)n1 | 101

Structure (SMILES) | inhibition [%]
CCCCCOC(=O)c1[nH]c2c(c1C)C(=O)CC(c1ccco1)C2 (centres undefined) | 62.8
CC(=O)Oc1c(Br)cc(N(C(C)=O)S(=O)(=O)c2ccccc2)c2ccccc12 | 88.1
COc1ccc(-n2nc(C(=O)NCC(=O)Nc3cc(OC)c(OC)c(OC)c3)c3ccccc3c2=O)cc1Cl | 95.1
NC(c1csc(NC(=O)Nc2cccc(Cl)c2)n1)c1ccccc1Cl (centres undefined) | 101
CCN1CCN(Cc2ccc(NC(=O)c3ccc(C)c(NC(=O)c4cc(-c5ccc(Br)cc5)n[nH]4)c3)cc2C(F)(F)F)CC1 | 112
Nc1nc(/C=C/c2cccnc2)nc(-c2ccccc2O)n1 | 110
C=C1C(=O)[C@]23C[C@H]1CC[C@H]2[C@]1(C)[C@@H](O)CC[C@@](C)(C(=O)O)[C@H]1C[C@@H]3O | 103
COc1ccc(S(=O)(=O)N2c3ccc(F)cc3CCC2C)cc1 (centres undefined) | 71.7
Cc1ccc(C(=O)c2cc([N+](=O)[O-])ccc2N2CCCCC2)c(C)c1 | 54.3
O=[N+]([O-])c1ccc(O)c(C2CCCCC2)c1 | 103
CCc1cc2c(Sc3nc4ccccc4s3)ncnc2s1 | 98.3
Cc1ccc(-c2n[nH]c(=S)n2/N=C/c2ccncc2)cc1 | 96
CC(C)n1c(SCc2ccccc2F)nc2c1c(=O)n(C)c(=O)n2C | 95.1
CCCCN(c1ccccc1)c1ncnc(N)c1[N+](=O)[O-] | 101
CC(C)(CO)CNc1ccn2nccc2n1 | 99.8
C[C@H](O)[C@@H]1CN2CCc3c([nH]c4ccc(-c5ccc6c(c5)OCO6)cc34)[C@@H]2C[C@@H]1N(C)C(=O)Nc1ccc(F)cc1 | 107
COc1cc(-c2cc(C(=O)Nc3ccc(S(=O)(=O)NCc4ccco4)cc3)c3ccccc3n2)cc(OC)c1OC | 102
Nc1nc(N)nc(-c2cc([N+](=O)[O-])ccc2O)n1 | 66.7
CCN1CCN(Cc2ccc(NC(=O)c3ccc(C)c(NC(=O)c4ccc5n[nH]nc5c4)c3)cc2C(F)(F)F)CC1 | 111
